Test [1] concerns the target Aldehyde dehydrogenase, mitochondrial (Homo sapiens) (UniProt P05091). The test is described as follows: qHTS for Inhibitors of the Aldehyde Dehydrogenase Family (ALDH2) Confirmatory screens (AID 2061303; active means well fitted inhibition curve with a large enough effect; title and protocol of this record describe different tests; further: nearly all actives have a fitted effect of over 45% in size; further: potency means the concentration at half of the fitted maximal effect). (In general: qHTS replaces the single test concentration by a dilution series.)
The nature of test [2]: qHTS for Inhibitors of the Aldehyde Dehydrogenase Family (ALDH1A2, ALDH1A3, ALDH2, ALDH3A1) (AID 2061307). Further: nearly all actives have a fitted effect of over 50% in size. On Potency: test system not described further here; potency means the concentration at half of the fitted maximal effect.
Test [3] has as its target Aldehyde dehydrogenase 1A1 (Homo sapiens) (UniProt P00352). Nature of the test: qHTS for Inhibitors of the Aldehyde Dehydrogenase Family (ALDH1A1) Confirmatory screens (AID 2061316). Further: nearly all actives have a fitted effect of over 65% in size. Further: potency means the concentration at half of the fitted maximal effect.
The target in test [4] is Retinaldehyde dehydrogenase 3 (Homo sapiens) (UniProt P47895). Nature of the test: qHTS for Inhibitors of the Aldehyde Dehydrogenase Family (ALDH1A3) Primary screen (AID 2061315).
In test [5] the target is Retinal dehydrogenase 2 (Homo sapiens) (UniProt O94788). Nature of the test: qHTS for Inhibitors of the Aldehyde Dehydrogenase Family (ALDH1A2) Confirmation screens (AID 2061314). Further: nearly all actives have a fitted effect of over 65% in size. Further: potency means the concentration at half of the fitted maximal effect.
In test [6] the target is Aldehyde dehydrogenase, mitochondrial (Homo sapiens) (UniProt P05091). Nature of the test: qHTS for Inhibitors of the Aldehyde Dehydrogenase Family (ALDH2) Primary screen (AID 2061308). Further: nearly all actives have a fitted effect of over 55% in size. Further: potency means the concentration at half of the fitted maximal effect.
Test [7] has as its target Retinaldehyde dehydrogenase 3 (Homo sapiens) (UniProt P47895). The test is described as follows: qHTS for Inhibitors of the Aldehyde Dehydrogenase Family (ALDH1A3) Confirmatory screens (AID 2061311). Further: nearly all actives have a fitted effect of over 60% in size. Further: potency means the concentration at half of the fitted maximal effect.

Records with an inconclusive call do not appear. The source made the active and inactive calls. Unless noted, the call rests on the fitted dose curve; in most records, active means well fitted curve in the direction sought with a large enough effect; inconclusive means small, poorly fitted or top-dose-only effect, or another doubt; inactive means no such curve, though single readings can be large; an effect the other way counts as inactive or inconclusive.

For `N#Cc1cccc(N2CCN(Cc3ccc(F)c(Cl)c3F)CC2)n1`, the Potency is 15.8 µM (active) in test [1], 4.58 µM (active) in test [2] and 14.5 µM (active) in test [3].
As to `Cc1cc(-c2nnc3n2CCCCC3)c(C)n1-c1ccc(Br)cc1`, the Potency entry in test [1], in test [2] and in test [4] was “inactive” throughout. The Potency in test [3] was 12.7 µM (active).
As for `CCOc1ccc(-c2cc(C(=O)NCCc3ccc(C)cc3)c3ccccc3n2)cc1`, the Potency result in test [1], in test [2], in test [5] and in test [3] was “inactive” in each case.
In the case of `Cc1ccc(OCCn2c(CCNC(=O)c3ccc([N+](=O)[O-])cc3)nc3ccccc32)cc1`, the Potency in test [1] is 22.5 µM (active); in test [3], 17.9 µM (active). For the same compound, the Potency entry in test [2], in test [5] and in test [4] was “inactive” in each case.
Consider `O=C(Nc1cccc(-c2nc3cc(Cl)ccc3o2)c1)c1cc([N+](=O)[O-])ccc1N1CCOCC1`, for which the Potency entry in test [1], in test [2], in test [5] and in test [3] was “inactive” each time.
With `O=Cc1ccc(-c2ccc3ncnc(NCc4cccs4)c3c2)o1`, the Potency in test [1] is 11.3 µM (active). The Potency entry in test [2], in test [5] and in test [4] was “inactive” each time.
Consider `COc1cc2c(cc1O)C(c1ccc(O)cc1)C(C)C(C)C2` (stereo not given), for which the Potency result in test [1] and in test [6] was “inactive” throughout.
Turning to `O=C(OCC#CCSc1nnc(-c2ccco2)o1)c1ccc(F)cc1`, the figures for the Potency in test [1] and in test [3] were 15.9 µM (active) and 8.96 µM (active), respectively. Also, the Potency entry in test [2] and in test [4] was “inactive” each time.
`COc1cccc(Cc2nc3ccccc3nc2SCC(=O)N2CCN(c3ccccc3)CC2)c1`: the Potency entry in test [1], in test [2], in test [5] and in test [3] was “inactive” each time.
`COc1cc(N2C(=O)c3ccccc3C2=O)c2ncccc2c1`: the Potency entry in test [1], in test [2] and in test [3] was “inactive” in each case.
Turning to `O=C(Cn1nc(-c2ccc(F)cc2)ccc1=O)NCCc1ccccc1`, the Potency result in test [1], in test [2], in test [4] and in test [3] was “inactive” in each case.
`CCOc1ccc(NC(=O)CSc2nc3ccccc3nc2N2CCOCC2)cc1`: the Potency entry in test [1], in test [2] and in test [3] was “inactive” throughout.
On to `COc1cc(Nc2nc(-c3ccncc3)nc3ccccc23)ccc1N1CCN(C)CC1`, for which the Potency entry in test [1] and in test [6] was “inactive” throughout.
In the case of `CS(=O)(=O)c1ccc(C(=O)OCC(=O)N2Cc3ccccc3C2)cc1[N+](=O)[O-]`, the Potency entry in test [1], in test [6] and in test [4] was “inactive” each time. Moreover, the values for the Potency in test [7] and in test [5] were 28.2 µM (active) and 7.98 µM (active), respectively.
Take `CN1CCN(c2cccc(CNc3nn4c(=O)c5ccccc5nc4s3)c2)CC1`: the Potency entry in test [1], in test [6], in test [7] and in test [4] was “inactive” each time. The Potency in test [5] is 25.2 µM (active).
Take `Cc1cc(C=CC#N)cc(C)c1Nc1nc(Nc2ccc3c(c2)CCC3)c2[nH]cnc2n1`: the Potency result in test [1], in test [6], in test [7], in test [5] and in test [4] was “inactive” each time.
For the compound `COc1cccc(-c2no[n+]([O-])c2C#N)c1`, the Potency entry in test [1], in test [6], in test [7], in test [4] and in test [3] was “inactive” throughout. The Potency in test [5] is 10.1 µM (active).
Regarding `CCOC(=O)C1CCN(c2nc(-c3ccc(Br)cc3)cs2)CC1`, the Potency result in test [1], in test [6], in test [7], in test [5], in test [4] and in test [3] was “inactive” each time.
Regarding `Cc1cnc(-c2ccccc2C(C)C)nc1NCC1CN(c2cccnc2)C1`, the Potency in test [1] was 11.3 µM (active); in test [7], 11.3 µM (active); in test [5], 2.52 µM (active); in test [3], 8.96 µM (active). In addition, the Potency entry in test [6] and in test [4] was “inactive” throughout.
For the compound `CC(=O)NC(c1ccco1)c1cc(Cl)c2ccc(N3CCCCC3)nc2c1O` (stereo not given), the Potency in test [1] is 10.1 µM (active); in test [7], 11.3 µM (active); in test [5], 1.59 µM (active); in test [3], 2.25 µM (active). For the same compound, the Potency result in test [6] and in test [4] was “inactive” each time.
For the compound `FC(F)(F)c1cc(-c2ccc(CNc3nc(-c4ccncc4)nc4ccccc34)cc2)ccn1`, the Potency is 8.91 µM (active) in test [1], 2.52 µM (active) in test [7] and 10 µM (active) in test [5]. Besides, the Potency entry in test [6] and in test [4] was “inactive” each time.
In the case of `NC(=O)C1CCN(c2nc(-c3ccc(F)cc3)cs2)CC1`, the Potency result in test [1], in test [6], in test [7], in test [5] and in test [4] was “inactive” in each case.
As for `O=C(/C=C/c1ccc([N+](=O)[O-])o1)Nc1cccc([S+](=O)([O-])Nc2ccccc2F)c1`, the Potency result in test [1], in test [6], in test [7] and in test [4] was “inactive” in each case. Further, the Potency in test [5] and in test [3] was 7.98 µM (active) throughout.
For `Cc1c(P(=O)(c2ccccc2)c2ccccc2)c2ccccc2n1C`, the Potency result in test [1], in test [6], in test [5] and in test [4] was “inactive” throughout. Also, the Potency was 7.12 µM (active) in test [7] and 10.1 µM (active) in test [3].
On to `NC(=O)N1CCN(c2nc(-c3ccc(Br)cc3)cs2)CC1`, for which the Potency result in test [1], in test [6], in test [7], in test [5], in test [4] and in test [3] was “inactive” throughout.
Regarding `O=S(=O)(Nc1ccc(O)c2ncccc12)c1ccccc1F`, the Potency is 4.49 µM (active) in test [1], 2.25 µM (active) in test [7], 2.83 µM (active) in test [5] and 2.01 µM (active) in test [3]. For the same compound, the Potency entry in test [6] is “inactive”.
For `O=C1c2ccccc2NC(c2ccc(-c3ccccc3F)o2)N1O` (stereo not given), the Potency was 11.3 µM (active) in test [1], 8.91 µM (active) in test [6] and 25.2 µM (active) in test [5]. The Potency result in test [7] and in test [4] was “inactive” in each case.
Take `NC(=O)C1CCN(c2ncc(-c3cccc(N4CCCC4)c3)s2)CC1`: the Potency in test [1] was 12.7 µM (active); in test [7], 7.98 µM (active); in test [5] it was 11.3 µM (active); in test [3], 3.57 µM (active). In addition, the Potency result in test [6] and in test [4] was “inactive” in each case.
`O=C1Nc2ccccc2/C1=C\c1ccc(C(=O)O)cc1`: the Potency entry in test [1], in test [6], in test [7], in test [5], in test [4] and in test [3] was “inactive” in each case.
For `COc1ccc(C2=Nn3c(nnc3-c3ccccc3O)SC2)cc1`, the Potency entry in test [1], in test [6], in test [7], in test [5] and in test [4] was “inactive” in each case.
For the compound `Cc1cc(C)nc(NC(=S)N2CCN(c3cccc4ccncc34)CC2)c1`, the Potency in test [1] is 12.7 µM (active); in test [6], 3.16 µM (active); in test [7], 11.3 µM (active); in test [5], 10.1 µM (active); in test [3] it was 4 µM (active).

Source of the values: PubChem BioAssay (NCATS).
